# Measured values from PubChem BioAssay.
# Activity calls are given as the source filed them.
# Key:
# [1] = E. coli DRC41 culture turbidity changes, primary screen, E. coli filamentation inducer project, strain DRC41, OD650, 48 h (AID 1152);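 further: E. coli MC1000 strain DRC41 lacking acrAB efflux pump and sulA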; conditions: E. coli DRC41 (acrAB sulA), higher = more signal, called active from +8 up or from −8 down
# [2] = small-molecule binders of probe aLefty1, primary screen, biochemical, small-molecule microarray, 635/667 nm fluorescence (AID 1153); conditions: higher = more signal;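 further: score merges spot fluorescence with signal-to-noise ratio from the scanned slide images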
# [3] = PSAC antagonists in infected red cells, primary screen, cell-based, P. falciparum Indochina, OD700, 1 h (AID 1154); conditions: P. falciparum Indochina infected RBC osmotic lysis, higher = more signal, called active from +8 up or from −8 down
# [4] = PSAC antagonists in infected red cells, primary screen, cell-based, P. falciparum Indochina, OD700, 2 h (AID 1155);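 further: lysis reports solute entry through the parasite surface anion channel PSAC; channel blockers reduce lysis of infected cells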; conditions: P. falciparum Indochina infected erythrocytes, osmotic lysis OD700; higher = more signal, called active from +8 up or from −8 down
# [5] = osmotic lysis modulators in infected erythrocytes, primary screen, PSAC antagonist project, cell-based, P. falciparum Indochina, OD700, 3 h (AID 1156); conditions: higher = more signal, called active from +8 up or from −8 down
# [6] = PSAC antagonists in infected red cells, primary screen, cell-based, P. falciparum Indochina, OD700, 18 h (AID 1157); conditions: P. falciparum Indochina infected erythrocytes, osmotic lysis OD700, 18 h; higher = more signal, called active from +8 up or from −8 down
# [7] = modulators of S6 phosphorylation in cells, primary screen, cell-based, A549, cytoblot, luminescence, serum-stimulated (AID 1158); conditions: A549 phospho-S6 cytoblot, 5 h, higher = more signal;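 further: serum-stimulated A549 lung adenocarcinoma cells; signal is phosphorylated S6 detected by cytoblot immunostaining with HRP secondary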
# [8] = biological target: NADPH oxidase 2 (Homo sapiens) (UniProt P04839); assay: NOX2-dependent H2O2 signal modulators, primary screen, NOX inhibitor project, cell-based, HEK293-NOX2, PMA-stimulated, Amplex Red fluorescence (AID 1159); conditions: 45 min, higher = more signal, called active from +8 up or from −8 down; further: test concentration not given here
# [9] = biological target: NADPH oxidase 4 (Homo sapiens) (UniProt Q9NPH5); assay: NOX4-dependent H2O2 signal modulators, primary screen, NOX inhibitor project, cell-based, HEK293-NOX4, tetracycline-induced, Amplex Red fluorescence (AID 1160); conditions: 45 min, higher = more signal, called active from +8 up or from −8 down
# [10] = biological target: NADPH oxidase 5 (Homo sapiens) (UniProt Q96PH1); assay: NOX5-dependent H2O2 signal modulators, primary screen, NOX inhibitor project, cell-based, HEK293-NOX5, Amplex Red fluorescence (AID 1161); conditions: HEK293-NOX5, ionomycin, 45 min, higher = more signal
# [11] = A549 cell viability effects, profiling panel, calcein-AM fluorescence, 48 h, basal (AID 1162); conditions: higher = more signal; further: test concentration not given here
# [12] = adipocyte viability effects, profiling panel, cell-based, 3T3-L1 adipocytes, calcein-AM fluorescence, 48 h, basal (AID 1163); conditions: 3T3-L1 adipocytes viability, higher = more signal; further: test concentration not given here
# [13] = HepG2 cell viability effects, profiling panel, calcein-AM fluorescence, 48 h, basal (AID 1164); conditions: higher = more signal; further: test concentration not given here
# [14] = MM1S cell viability effects, profiling panel, calcein-AM fluorescence, 48 h, basal (AID 1165); conditions: higher = more signal;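 further: viability of MM1S multiple myeloma cells under basal unstimulated conditions; test concentration not given here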
# [15] = basal RPMI8226 viability, no added stimulus, profiling panel, cell-based, calcein-AM fluorescence, 48 h, PK04 Diversity Set (AID 1166); conditions: RPMI8226 myeloma viability, higher = more signal;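 further: cells grown under basal conditions without added stimulus; test concentration not given here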
# [16] = basal HepG2 mitochondrial membrane potential changes, profiling panel, cell-based, JC-1 fluorescence, 24 h, 100 nL compound (AID 1167); conditions: higher = more signal; further: test concentration not given here
# [17] = basal 3T3-L1 adipocyte mitochondrial potential changes, profiling panel, cell-based, JC-1 fluorescence, 3T3-L1 adipocytes, 24 h, 100 nL compound (AID 1168); conditions: JC-1 mitochondrial fluorescence, higher = more signal, called active from +8 up or from −8 down; further: test concentration not given here
# [18] = basal RPMI8226 mitochondrial membrane potential changes, profiling panel, cell-based, JC-1 fluorescence, 24 h, 100 nL compound (AID 1169); conditions: RPMI8226 myeloma, JC-1 mitochondrial potential fluorescence, higher = more signal; further: test concentration not given here
# [19] = basal MM1S mitochondrial membrane potential changes, profiling panel, cell-based, JC-1 fluorescence, 24 h, 100 nL compound (AID 1170); conditions: higher = more signal; further: test concentration not given here
# [20] = A549 lung cancer cell viability effects, profiling panel, resazurin fluorescence, 24 h, PK04 Diversity Set (AID 1171); conditions: higher = more signal, called active from +8 up or from −8 down; further: test concentration not given here
# Chain of NADPH oxidase 2 (Homo sapiens) (P04839 whole entry, looked up): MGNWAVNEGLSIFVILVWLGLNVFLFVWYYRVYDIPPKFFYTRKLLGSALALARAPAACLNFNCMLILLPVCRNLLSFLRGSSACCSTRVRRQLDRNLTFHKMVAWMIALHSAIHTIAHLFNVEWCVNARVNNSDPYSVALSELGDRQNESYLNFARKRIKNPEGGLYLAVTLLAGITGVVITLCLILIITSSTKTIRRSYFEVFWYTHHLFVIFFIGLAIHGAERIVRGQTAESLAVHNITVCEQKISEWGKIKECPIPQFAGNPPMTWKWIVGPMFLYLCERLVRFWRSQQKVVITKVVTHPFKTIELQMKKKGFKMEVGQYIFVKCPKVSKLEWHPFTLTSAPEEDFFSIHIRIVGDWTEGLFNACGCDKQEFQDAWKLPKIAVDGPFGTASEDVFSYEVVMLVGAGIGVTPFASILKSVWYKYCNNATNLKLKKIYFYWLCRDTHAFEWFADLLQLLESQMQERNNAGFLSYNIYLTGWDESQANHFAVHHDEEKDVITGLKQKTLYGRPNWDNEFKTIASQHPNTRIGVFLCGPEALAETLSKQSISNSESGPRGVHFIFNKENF
# Chain of NADPH oxidase 4 (Homo sapiens) (Q9NPH5 whole entry, looked up): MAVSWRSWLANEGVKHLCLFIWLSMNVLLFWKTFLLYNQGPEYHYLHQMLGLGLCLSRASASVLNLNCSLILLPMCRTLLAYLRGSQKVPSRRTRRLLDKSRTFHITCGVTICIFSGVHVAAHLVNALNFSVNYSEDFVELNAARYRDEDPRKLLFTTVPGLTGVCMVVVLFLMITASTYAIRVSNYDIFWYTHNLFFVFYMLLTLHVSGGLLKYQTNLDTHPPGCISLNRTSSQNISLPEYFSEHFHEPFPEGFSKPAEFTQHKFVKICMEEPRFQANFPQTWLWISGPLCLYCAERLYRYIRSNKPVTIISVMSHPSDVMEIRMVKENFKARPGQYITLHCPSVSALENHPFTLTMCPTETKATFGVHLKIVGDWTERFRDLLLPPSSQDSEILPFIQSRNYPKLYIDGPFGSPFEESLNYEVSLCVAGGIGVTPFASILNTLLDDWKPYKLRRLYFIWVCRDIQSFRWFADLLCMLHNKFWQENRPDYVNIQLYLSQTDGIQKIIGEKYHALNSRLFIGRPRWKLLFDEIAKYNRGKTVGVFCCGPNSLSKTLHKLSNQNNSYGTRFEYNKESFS
# Chain of NADPH oxidase 5 (Homo sapiens) (Q96PH1 whole entry, looked up): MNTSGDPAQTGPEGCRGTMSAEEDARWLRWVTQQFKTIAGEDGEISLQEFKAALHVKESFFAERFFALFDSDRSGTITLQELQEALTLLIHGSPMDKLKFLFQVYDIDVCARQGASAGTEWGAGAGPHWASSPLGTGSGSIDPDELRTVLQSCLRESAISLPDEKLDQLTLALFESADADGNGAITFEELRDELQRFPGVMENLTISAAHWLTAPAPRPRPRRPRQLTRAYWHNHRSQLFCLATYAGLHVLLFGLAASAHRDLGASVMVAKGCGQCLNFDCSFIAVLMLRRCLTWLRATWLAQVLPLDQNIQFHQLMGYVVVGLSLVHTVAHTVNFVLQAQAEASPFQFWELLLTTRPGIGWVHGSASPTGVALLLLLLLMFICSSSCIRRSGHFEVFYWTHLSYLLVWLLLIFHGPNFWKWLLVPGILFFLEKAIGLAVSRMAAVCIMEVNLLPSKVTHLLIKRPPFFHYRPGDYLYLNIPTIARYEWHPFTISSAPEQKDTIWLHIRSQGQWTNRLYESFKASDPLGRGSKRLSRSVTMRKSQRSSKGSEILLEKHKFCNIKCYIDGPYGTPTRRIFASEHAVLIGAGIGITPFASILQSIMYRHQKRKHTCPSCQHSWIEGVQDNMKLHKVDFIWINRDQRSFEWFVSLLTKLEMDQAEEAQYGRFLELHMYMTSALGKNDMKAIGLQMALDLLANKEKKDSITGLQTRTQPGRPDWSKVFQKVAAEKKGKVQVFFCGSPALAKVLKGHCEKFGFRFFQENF
SMILES,z-score [1],composite z-score [2],z-score [3],z-score [4],z-score [5],z-score [6],z-score [7],z-score [8],z-score [9],z-score [10],z-score [11],z-score [12],z-score [13],z-score [14],z-score [15],z-score [16],z-score [17],z-score [18],z-score [19],z-score [20]
COCCOC(=O)N1C(=O)[C@@]2(c3cc(C#CCCO)ccc31)[C@H](c1ccc(O)cc1)N1[C@H](c3ccccc3)[C@H](c3ccccc3)OC(=O)[C@H]1[C@@H]2C(=O)NC[C@H](O)c1ccccc1,1.49 (inactive),-0.218,3.31 (inactive),1.19 (inactive),0.624 (inactive),0.555 (inactive),0.0833,0.878 (inactive),0.521 (inactive),-0.0839,1.7,0.617,1.2,0.0034,-0.409,-0.424,-1.55 (inactive),-0.429,-0.841,0.908 (inactive)
CO[C@H]1O[C@H](CO)[C@@H](OC(=O)CCc2ccccc2)[C@@H]2OC(=O)[C@@H](Cc3ccc4ccccc4c3)C/C=C/C[C@H](Cc3ccc4ccccc4c3)C(=O)O[C@@H]12,0.411 (inactive),-0.949,2.85 (inactive),-0.498 (inactive),-1.88 (inactive),-1.71 (inactive),0.795,1.5 (inactive),-0.27 (inactive),-0.995,1.39,0.284,1.27,-0.52,0.0085,0.111,0.945 (inactive),0.761,0.0944,-1.39 (inactive)
COc1ccc(CCNC(=O)[C@@H]2c3ccccc3C(=O)N(Cc3cc(F)cc(C(F)(F)F)c3)[C@H]2c2ccc(CO)cc2)cc1,0.799 (inactive),0.659,3.5 (inactive),0.69 (inactive),0.563 (inactive),0.0614 (inactive),-0.155,-2.4 (inactive),-0.0983 (inactive),-2.21,2.41,1.33,0.492,-0.696,0.36,1.98,0.17 (inactive),-0.455,0.558,1.3 (inactive)
CC(C)N1C(=O)[C@@]2(Cc3ccccc31)c1ccccc1C(=O)N(Cc1ccccc1C(F)(F)F)[C@H]2c1ccc(CO)cc1,-0.49 (inactive),-0.853,0.382 (inactive),0.596 (inactive),0.238 (inactive),0.501 (inactive),-0.0346,0.449 (inactive),-1.18 (inactive),0.56,-0.262,0.523,0.133,-0.895,-1.27,-0.77,0.109 (inactive),0.0301,1.03,0.752 (inactive)
COC(=O)[C@@]1(Cc2ccccc2)[C@H]2c3cc(C(=O)N(C)C)n(Cc4ccc(Cl)c(C(F)(F)F)c4)c3C[C@H]2CN1C(=O)c1ccccc1,-2.34 (inactive),0.936,2.46 (inactive),0.943 (inactive),0.453 (inactive),1.18 (inactive),-0.114,0.0852 (inactive),-0.895 (inactive),-1.92,-1.42,0.562,-2.06,-2.56,-4.44,2.34,-1.28 (inactive),-0.968,-1.24,-1.6 (inactive)
C=CCNC(=O)[C@@H]1[C@H]2C(=O)O[C@H](c3ccccc3)[C@H](c3ccccc3)N2[C@H](c2ccc(O)cc2)[C@@]12C(=O)Nc1ccc(C#CC3=CCCCC3)cc12,-0.396 (inactive),1.56,1.71 (inactive),0.959 (inactive),-0.587 (inactive),1.08 (inactive),-0.424,1.51 (inactive),0.391 (inactive),0.578,0.0719,0.266,-3.89,-3.35,-4.57,-1.42,1.38 (inactive),-1.15,-1.2,-1.48 (inactive)
C=CCNC(=O)[C@H]1[C@@H]2C(=O)O[C@@H](c3ccccc3)[C@@H](c3ccccc3)N2[C@@H](c2ccc(OCCO)cc2)[C@]12C(=O)N(C(=O)OCCOC)c1ccc(C#CCNC(N)=O)cc12,0.33 (inactive),0.298,2.53 (inactive),0.666 (inactive),1.09 (inactive),0.83 (inactive),0.387,1.76 (inactive),1.44 (inactive),0.12,0.0935,-0.585,0.854,0.952,1.27,0.0391,0.668 (inactive),-0.596,-0.919,-0.226 (inactive)
CCCCC(=C=CC[C@H](O)c1ccccc1OCCO)CCO,-0.0046 (inactive),-0.245,4.53 (inactive),0.626 (inactive),-0.0542 (inactive),0.331 (inactive),-0.401,-0.732 (inactive),-0.145 (inactive),-1.55,-0.341,-0.358,0.285,-0.0455,-0.857,-0.95,0.101 (inactive),-0.193,-0.434,0.356 (inactive)
C=C(CCCC)C(=O)CC[C@@H](OC(C)=O)c1ccc(OCCO)cc1,0.0142 (inactive),0.0533,7.67 (inactive),1.16 (inactive),0.888 (inactive),0.455 (inactive),-0.222,-1.4 (inactive),-1.4 (inactive),-1.87,-0.0836,0.997,-0.439,-1.97,-1.92,-0.338,-0.362 (inactive),-0.793,-0.36,0.325 (inactive)
